Screening data deposited in PubChem by National Center for Advancing Translational Sciences (NCATS).
VACV mCherry inh: vaccinia inhibition (mCherry reporter); Potency, µM (doses to about 36.5 µM), for inactives: at the highest dose activity change, negative = inhibition, usual class: inhibitors; actives 0.63% (n = 310,000); Vaccinia virus mCherry reporter infection, fluorescence; AID 720579; calls by dose curve; tested in A549 cells; note: nearly all actives have a fitted effect of over 35% in size
Lassa entry inh: Lassa virus entry inhibition; AID 540256; actives 1.2% (n = 300,000); Potency, µM (highest dose often 37.9 µM), for the others: at the top dose activity change, negative = inhibition, most hits filed as inhibitors; Lassa virus pseudotype entry inhibition, cell reporter; calls by dose curve; tested in HEK293 cells; note: nearly all actives have a fitted effect of over 50% in size
VACV Venus inh: vaccinia inhibition (Venus reporter). Potency, µM (series often up to 36.5 µM), for inactives: top-dose activity change, negative = inhibition, usual class: inhibitors. actives 0.46% (n = 330,000). Vaccinia virus Venus reporter expression, fluorescence; calls by dose curve; tested in A549 cells; note: nearly all actives have a fitted effect of over 30% in size
HCV inhibitor: inhibitors of hepatitis C virus infection; actives 3.4% (n = 340,000); Potency, µM (titrated, usually from 41.8 µM), for the others: top-dose activity change, negative = inhibition, most hits filed as inhibitors; Huh7.5.1 HCVcc-Cre infection, luciferase reporter, 44 h; active = well fitted inhibition curve with a large enough effect; inconclusive = small, poorly fitted or top-dose-only effect, or another doubt; inactive = no such curve, though single readings can be large or run the other way
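A cell-based infection assay in which seeded cells (1,000 per well) receive test compound after 4 h, are inoculated with HCVcc-Cre at approximately 0.5 moi, and are incubated 44 h before luminescence detection.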
FMDV antiviral: antivirals against foot and mouth disease virus; actives 1.2% (n = 410,000); FMDV antiviral cell-based qHTS; Potency, µM (series often up to 57.9 µM), inactives show top-dose activity change, negative = inhibition, hits mostly inhibitors; calls by dose curve; tested in HEK293T cells; note: read-out not given here; nearly all actives have a fitted effect of over 45% in size
Marburg entry inh: inhibitors of Marburg virus binding or cell entry | Marburg virus pseudotyped entry inhibition, cell reporter | Potency, µM (top dose mostly 37.8 µM), for inactives: top-dose activity change, negative = inhibition, most hits filed as inhibitors | actives 1.8% (n = 300,000) | AID 540276; calls by dose curve; tested in HEK293 cells
The depositor's hits bear a star; i = inactive; ? = inconclusive; / = no result given; ! = not confirmed by another sample; [ ] = another dose, or the depositor's remark. Compounds with a hit are over-represented: about 5.3% of the library has one in this group of screens. % is set by controls: 0 for no effect and ±100 for the full control effect; potency is the fitted concentration of half-maximal effect.

SMILES | VACV mCherry inh | Lassa entry inh | VACV Venus inh | HCV inhibitor | FMDV antiviral | Marburg entry inh
O=C(Nc1ccc(F)cc1F)c1ccc2c(c1)OCCO2 | -6% | ? | 0% | 10% | 3% | 2.8µM*
COc1cc(OC)cc(-c2c(-c3cccs3)c3cc(-c4ccn[nH]4)ccc3n2C)c1 | -18% | / | ? | ? | -3% | /
CCCN1CCCc2cc(CN(CCCN3CCOCC3)C(=O)Nc3ccc(Cl)c(Cl)c3)ccc21 | -20% | ? | -11% | / | -26% | /
CCC(=O)N1CCc2cc(Br)cc(S(=O)(=O)NC3CCN(Cc4ccccc4)CC3)c21 | -10% | 2.2µM* | -16% | ? | 17% | ?
O=C(Nc1ccc2c(c1)N(C1CCCC1)C(=O)c1ccccc1S2)c1ccc(F)cc1 | 0% | ? | -9% | / | -27% | /
Cc1cc(O)cc2c1C1CCC3(C)C(O)CCC3C1C=C2 (centres undefined) | 4.5µM* | -27%[46.1 µM] | ? | ? | -8% | -26%[46.1 µM]
CN(c1ccccc1C(=O)Nc1ccc(S(=O)(=O)N2CCCC2)cc1)S(C)(=O)=O | 13% | 23% | 13% | 3% | / | 2%
COc1ccc(C(=O)NCCc2ccc(Cl)cc2)cc1S(=O)(=O)N1CCCCC1C (centres undefined) | / | / | / | 8.9µM* | 0% | /
CCN(CC)S(=O)(=O)c1ccc2c(c1)c(=O)c(C(=O)NCCOC)cn2C | / | -1% | / | 0% | 1% | -8%
Cc1ccc(Cl)cc1-c1cc(C(=O)NCc2cc(C(F)(F)F)cc(C(F)(F)F)c2)[nH]n1 | -27% | / | ? | / | 40µM* | /
CN(C)c1ncc2nc(CCc3ccccc3)c(=O)n(CCC#N)c2n1 | / | / | / | / | 24% | /
COc1cc(C=NNc2ccccc2)ccc1OC(=O)c1ccccc1 | i | / | -7% | / | 65% | /
CN1CCN(c2ccc(S(C)(=O)=O)cc2[N+](=O)[O-])CC1 | -11% | 5% | 5% | 35% | 2% | ?
CS(=O)(=O)c1sc(C#N)c2c1C(=O)CC(c1ccccc1)C2 (centres undefined) | / | / | / | ? | 11µM* | /
COCC(=O)Nc1cc(C(=O)NC2C3CC4CC2CC(O)(C4)C3)cc2nc(-c3ccccc3)n(C)c12 (centres undefined) | -12% | / | -4% | / | -10% | /
CCCCCCCCCCCCCCCCCCN(CCCCCCCCCCCCCCCCCC)c1ccc(C=O)cc1 | -14% | / | -10% | / | / | /
O=C(Nc1ccccc1)C12CC1/C(=N\O)c1ccccc1O2 (centres undefined) | i | / | -12% | / | -7% | /
CC(C)N(C(=O)[C@H]1C[C@H](CC(=O)NCCC2=CCCCC2)C(=O)N2CCc3c([nH]c4ccc(Cl)cc34)[C@]12C)C(C)C | ? | / | 16µM* | -26% | ? | /
COc1ccccc1-c1nc(-c2ccccn2)no1 | -10% | / | -8% | ? | -72% | /
CCOC(=O)OC[C@H]1O[C@H](c2cc(C)cc(C)c2)C=C[C@@H]1OC(=O)OCC | / | / | / | / | / | 2%[14.2 µM]
COc1ccc(OC)c(NC(=O)c2ccc3c(=O)n(CCc4ccccc4)c(=S)[nH]c3c2)c1 | -10% | ? | -9% | ? | 0.79µM* | ?
COC(=O)N/N=C/c1cc(C)n(-c2ccccc2)c1C | / | 2% | / | -1% | 55% | -1%
O=c1[nH]c(CSc2nc3ccccc3[nH]2)nc2c1cnn2-c1ccccc1 | ? | ? | -29% | ? | 22µM* | ?
COc1ccc(C2C(C#N)=C(N)N(c3ccccc3C#N)C3=C2C(=O)CCC3)cc1CN1CCCC1 (centres undefined) | -8% | 1% | -3% | 1% | -20% | 5.8µM*
Cc1ccc(-c2ccccc2[C@@H]2C[C@H]3CN(C)C(=O)[C@]34CCCN24)o1 | -19% | -14% | -12% | 11% | -11% | 8%[46.1 µM]
SMILES | VACV mCherry inh | Lassa entry inh | VACV Venus inh | HCV inhibitor | FMDV antiviral | Marburg entry inh
CN(C)S(=O)(=O)c1cc(NC(=O)CSc2nn(-c3ccc(Cl)cc3)c(=S)s2)ccc1Cl | ? | ? | ? | 6.3µM* | ? | ?
Cn1nc(C(=O)Nc2ccccc2N2CCCC2)c2ccccc2c1=O | / | / | / | 11µM* | ? | /
Cn1c(N)c(C(=O)COC(=O)c2cc(S(=O)(=O)N3CCOCC3)ccc2F)c(=O)n(C)c1=O | -26% | -29% | ? | ? | -29% | 7.1µM*
COc1ccc(NC(=O)Cn2c(=O)n(-c3ccc(CC(=O)NCC4CCCO4)cc3)c(=O)c3ccccc32)c(OC)c1 (centres undefined) | 2% | ? | 0% | / | -17% | -4%[46.1 µM]
C=CCSC(=C(C#N)C#N)c1cc2c([nH]1)CCCC2 | / | 11µM* | 1% | 13µM* | 11µM* | ?
CN1/C(=C\C=N\NC(=O)c2ccc(O)cc2)C(C)(C)c2ccccc21 | i | ? | 38% | ? | 28µM* | ?
COc1cc(Cl)c(NC2=CC(=O)C(=O)c3ccccc32)c(OC)c1 | / | / | / | 16µM* | ? | /
Cc1ccc2cc(/C=N/NC(=O)[C@H]3C[C@@H]3c3ccccc3)c(Cl)nc2c1 | / | 0.065µM* | / | 12% | -19% | 4%
CN1C(=O)C2(c3ccccc31)N(c1cccc(C(F)(F)F)c1)C(=O)CS2(=O)=O (centres undefined) | 6% | ? | 3% | / | -4% | /
Cc1sc2nc(SCc3ccc(C(=O)O)cc3)n(Cc3ccco3)c(=O)c2c1C | -6% | -25% | -4% | 13% | -4% | ?
Oc1cccc(-c2nc(-c3cccs3)c(-c3cccs3)[nH]2)c1 | -16% | 1%[46.1 µM] | -18% | / | 0% | ?
COc1cccc(Nc2nc(-c3ccccc3)nc3ccccc23)c1 | -4% | ? | -19% | 10µM* | -23% | ?
O=C1c2ccccc2NC(c2cc(Br)c3c(c2)OCO3)N1Cc1ccco1 (centres undefined) | -23% | / | -6% | / | / | /
O=C(NCCCN1CCCC1)c1cc2c(Cl)nc3ccccc3c2s1 | i | ? | ? | 18µM* | -2% | 10µM*
Cc1ncc2c(c1CNC(=O)c1ccc3c(c1)OCO3)CCN(C(=O)c1cc3ccccc3n1C)C2 | -7% | / | 4% | / | -1% | /
COc1cc2cc(C(=O)N3CC(COS(C)(=O)=O)c4ccc(O)cc43)[nH]c2c(OC)c1OC (centres undefined) | ? | ? | 35µM* | ? | 6.3µM* | ?
O=C(NCc1ccco1)c1cccc(S(=O)(=O)N2CCc3ccccc32)c1 | -3% | -20% | -24% | -13% | -3% | ?
O=c1oc2ccccc2c2c1[C@H]1O[C@](c3ccsc3)(Cc3c1ccc1ccccc31)O2 | / | / | / | / | / | 5%[14.2 µM]
CCOC(=O)c1ccc(NC(=O)C(C)Sc2nc(=O)cc(N)n2CCc2ccccc2)cc1 (centres undefined) | 3% | -3%[46.1 µM] | 1% | / | -12% | 5µM*
CC(=O)N(Cc1ccc(F)cc1)C1=C(NCCc2ccccc2)C(=O)c2ccccc2C1=O | 2.8µM* | 7.1µM* | 3.2µM* | 10µM* | 25µM* | ?
